{"source": "PubChem BioAssay AID934", "about": "(National Center for Advancing Translational Sciences (NCATS), 2007)", "note": "Results filed as inconclusive are left out. Active and inactive are the calls of the source. Calls come from the whole dose curve; as a rule, active = well fitted activation curve with a large enough effect; inconclusive = small, poorly fitted or top-dose-only effect; inactive = flat fitted curve, though single readings scatter.", "data": [{"assay": "Parental Cell Counter Screen for Stat Signaling Pathway Assay", "details": "ME-180 parental cells, blue fluorescence artefact counter-screen; series mostly up to 38.3 µM; activity (fluorescence increase): at the top concentration", "text": "NIH Molecular Libraries Screening Centers Network [MLSCN] NIH Chemical Genomics Center [NCGC] MLSCN Grant: None NCGC Assay Overview: This assay is a counter screen for the Stat signaling pathway assay (PubChem AID 446). The Stat assay is cell-based and measures Interleukin 6 (IL-6) mediated modulation of a beta-lactamase reporter gene controlled by a STAT inducible element (SIE-bla cells, Invitrogen). IL-6 is a cytokine that signals via the JAK/STAT pathway and is implicated in cancer and inflammation. […] Compounds active in the parental ME-180 cells are likely fluorescent.\nNCGC Assay Protocol Summary: Cells were trypsinized, washed in assay medium (AM, OPTI MEM with 0.5% fetal bovine serum, 0.1 mM nonessential amino acids, 1 mM sodium pyruvate, 10mM HEPES pH 7.3, 100U/ml penicillin, and 100 ug/ml streptomycin) and suspended at […] in AM. Approximately 2500 cells in 5 uL/well was dispensed into 1536-well plates and the cells were incubated overnight at 37 C. 23 nL of compound were delivered by a pin tool and 1 uL of IL-6 (40 pM final concentration in AM) was added. After plates were incubated at 37 C for 5 hrs, 1uL of detector mix (LiveBLAzerTM, Invitrogen) was added, the plates incubated at room temperature for 2.5 hrs, and fluorescence intensity at 460 and 530 nm emissions was measured at 405 nm excitation by an Envision (Perkin Elmer).", "values": [{"smiles": "Nc1ncnc2c1ncn2[C@@H]1O[C@H](COP(=O)(O)O)[C@@H](O)[C@@H]1O", "activity (fluorescence increase)": "-3.74% (inactive)"}, {"smiles": "CN(C)CCCN=c1c2ccccc2n(C)c2[nH]c(=O)n(C)c(=O)c12", "activity (fluorescence increase)": "8.49% (inactive)"}, {"smiles": "CCOC(=O)CCc1c(C)c(C#N)c2[nH]c3ccccc3n2c1=O", "activity (fluorescence increase)": "16.7% (inactive)"}, {"smiles": "CCc1cc2c(=O)c(-c3nc4ccccc4[nH]3)coc2cc1OC(=O)N1CCOCC1", "Potency": "12.6 µM (active)"}, {"smiles": "CC1(C)Cc2c(C#N)c(NCCc3ccccc3)nc(-c3ccco3)c2CO1", "Potency": "5.01 µM (active)"}, {"smiles": "CN1CCc2c(sc3ncn4nc(-c5ccccc5O)nc4c23)C1", "Potency": "31.6 µM (active)"}, {"smiles": "CCN(CC)CCN1C(=O)c2cccc3cc(N)cc(c23)C1=O", "activity (fluorescence increase)": "3.77% (inactive)"}, {"smiles": "Cc1ccc(S(=O)(=O)N2CCN(c3nc(C(C)C)c4c(c3C#N)CC(C)(C)OC4)CC2)cc1", "activity (fluorescence increase)": "10.2% (inactive)"}, {"smiles": "COc1ccc2c(c1)c1c(C)c3cnccc3c(C)c1n2CCCN", "Potency": "31.6 µM (active)"}, {"smiles": "O=C(O)CCc1c2ccc(=O)c(O)c-2oc2c(O)c(O)ccc12", "activity (fluorescence increase)": "-1.89% (inactive)"}, {"smiles": "CN(C)S(=O)(=O)c1ccc2c(c1)/C(=C/c1cc3c([nH]1)CCCC3)C(=O)N2", "activity (fluorescence increase)": "1.89% (inactive)"}, {"smiles": "Cn1c(N2CCN(c3ccccn3)CC2)nc2c1c(=O)n(Cc1ccc(Cl)cc1)c(=O)n2C", "activity (fluorescence increase)": "13.9% (inactive)"}, {"smiles": "Cc1oc2cc(O)cc(C)c2c(=O)c1-c1cnn(-c2ccccc2)c1", "activity (fluorescence increase)": "10.2% (inactive)"}, {"smiles": "CC(C)(C)c1nnc2sc(SCC(=O)c3ccccc3)nn2c1=O", "activity (fluorescence increase)": "13.9% (inactive)"}, {"smiles": "CCOC(=O)CSc1nnc2n(Cc3ccccc3)c(=O)c3c4c(sc3n12)CCC4", "activity (fluorescence increase)": "16.7% (inactive)"}, {"smiles": "Nc1ncnc2c1ncn2[C@@H]1O[C@@H](CO)[C@H](O)[C@@H]1O", "activity (fluorescence increase)": "11.2% (inactive)"}, {"smiles": "Cn1c(NCc2ccccc2)nc2c1c(=O)n(Cc1ccc(Br)cc1)c(=O)n2C", "activity (fluorescence increase)": "13.9% (inactive)"}, {"smiles": "O=C(O)c1c(Br)c(Br)c(Br)c(Br)c1C1c2ccc(O)cc2Oc2cc(O)ccc21", "activity (fluorescence increase)": "8.49% (inactive)"}, {"smiles": "CN(C)CCCn1c2c3ccccc3ccc2c2oc(=O)c3ccccc3c21", "Potency": "12.6 µM (active)"}, {"smiles": "Cc1cc(=O)oc2c(CN3CCCCC3)c(O)c(Cl)cc12", "Potency": "10 µM (active)"}, {"smiles": "CCOC(=O)N1CCC(=C2c3ccc(Cl)cc3CCc3cccnc32)CC1", "activity (fluorescence increase)": "22.2% (inactive)"}, {"smiles": "ClC(=Nc1cccc2ccccc12)N(c1ccccc1)c1ccccc1", "activity (fluorescence increase)": "7.48% (inactive)"}, {"smiles": "Cc1ccc(CNC(=O)c2cc3c(=O)n4ccccc4nc3n(CC3CCCO3)c2=N)cc1", "note": "(stereo not drawn)", "Potency": "10 µM (active)"}, {"smiles": "COc1ccc2[nH]c3c(N4CCN(Cc5ccc6c(c5)OCO6)CC4)ncnc3c2c1", "activity (fluorescence increase)": "9.26% (inactive)"}, {"smiles": "CCSc1nc(N)c(C#N)c(-c2ccccc2Cl)c1C#N", "activity (fluorescence increase)": "13.9% (inactive)"}, {"smiles": "COc1cccc2c1[C@H](CO)N1[C@H](C#N)[C@@H]3C[C@H](C(=O)O)[C@@H]([C@@H]1C2)N3C", "activity (fluorescence increase)": "12.3% (inactive)"}, {"smiles": "COc1ccc(C[C@@H]2C(=O)N[C@H](C)C(=O)N(C)[C@@H]3Cc4ccc(cc4)Oc4cc(ccc4O)C[C@H](C(=O)N[C@@H](C)C(=O)N[C@H](C)C(=O)N2C)N(C)C3=O)cc1", "activity (fluorescence increase)": "10.4% (inactive)"}, {"smiles": "O=c1c(O)c(-c2ccc(O)c(O)c2)oc2cc(O)cc(O)c12", "activity (fluorescence increase)": "15.9% (inactive)"}, {"smiles": "C=CCn1c(SCC(=O)c2ccc(NS(=O)(=O)c3ccccc3)cc2)nnc1-c1cccs1", "activity (fluorescence increase)": "12% (inactive)"}, {"smiles": "C=C1C(=O)O[C@@H]2[C@@H]1CC/C(C)=C\\CC[C@@]1(C)O[C@H]21", "activity (fluorescence increase)": "28.3% (inactive)"}, {"smiles": "CC1CCN(c2oc(-c3ccccc3Cl)nc2C#N)CC1", "activity (fluorescence increase)": "6.48% (inactive)"}, {"smiles": "COc1ccc(-c2nn3c(COc4ccccc4)nnc3s2)cc1OC", "activity (fluorescence increase)": "10.2% (inactive)"}, {"smiles": "N/C(=N\\O)c1cn([C@@H]2O[C@@H](CO)[C@H](O)[C@@H]2O)c2ncnc(NO)c12", "activity (fluorescence increase)": "18.9% (inactive)"}]}]}
